Compound activity (PubChem)
Compounds with a hit are over-represented: about 3.4% of the library has one in this group of screens.
GAA850 FXN act – increases GAA850 frataxin promoter reporter activity. HEK293 lucGAA850 FXN promoter luciferase reporter, 24 h; percent of 10 µM SAHA response. activation, % at 6 µM. hit rate 0.56% among 360,000;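 active means activation above the average of all compounds screened plus 3 SD, cutoff fixed separately per campaign, cut at about 7.5% in these data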
H9c2 protect – myocardial damage modulation in H9c2 cells; hit rate 0.63% among 360,000; protection from H2O2 cell death, % at 20 µM; H9c2 cardiomyocytes, H2O2 injury protection, ATPLite, 2 h;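 active means compounds giving at least 50% protection of heart cells from peroxide-induced death in the single-dose screen, raw or plate-pattern-corrected value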
COUP-TFII inh – blocks human COUP-TFII nuclear receptor; P24468; HEK293T NGFI-A luciferase reporter, luminescence; inhibition, % at 8.6 µM; hit rate 0.7% among 370,000; AID 686940;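 active means inhibition above a per-plate cutoff, mean inhibition of test wells between control levels plus 3 SD, cut at about 38% in these data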;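 further: cells cotransfected with COUP-TFII expression vector driving the NGFI-A reporter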
Target sequence (P24468 whole entry, looked up): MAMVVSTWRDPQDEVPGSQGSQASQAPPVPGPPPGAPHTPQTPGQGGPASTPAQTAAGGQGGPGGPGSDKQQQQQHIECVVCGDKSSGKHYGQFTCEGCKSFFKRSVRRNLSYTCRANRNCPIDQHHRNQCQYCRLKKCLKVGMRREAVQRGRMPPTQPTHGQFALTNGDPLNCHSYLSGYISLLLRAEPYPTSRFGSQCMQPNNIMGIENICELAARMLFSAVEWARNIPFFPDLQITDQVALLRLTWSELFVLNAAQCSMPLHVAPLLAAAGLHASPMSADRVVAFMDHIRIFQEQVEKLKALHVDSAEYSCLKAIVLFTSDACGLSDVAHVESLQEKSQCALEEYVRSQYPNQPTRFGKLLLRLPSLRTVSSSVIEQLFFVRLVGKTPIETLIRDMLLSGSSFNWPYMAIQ
Gli-Sufu antag – Gli-Sufu pathway antagonism; AID 588413; hit rate 0.74% among 340,000; Sufu-KO-LIGHT fibroblasts, Gli luciferase reporter luminescence; inhibition, % at 5 µM;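 active means inhibition above about 55%, limit read from the data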
GalR3 antag – blocks the human galanin receptor 3. HEK293 GalR3-CNG cAMP membrane potential fluorescence; galR3 body fused to GalR1 C-terminus. inhibition, % at 3 µM. hit rate 0.44% among 360,000;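 active means inhibition above the screen-wide average plus 3 SD, cut at about 13% in these data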;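 further: forskolin and galanin both at EC90 stimulate the cells; cAMP rise reported by CNG channel membrane potential dye signal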
Target sequence (O60755 1-299 limits assumed): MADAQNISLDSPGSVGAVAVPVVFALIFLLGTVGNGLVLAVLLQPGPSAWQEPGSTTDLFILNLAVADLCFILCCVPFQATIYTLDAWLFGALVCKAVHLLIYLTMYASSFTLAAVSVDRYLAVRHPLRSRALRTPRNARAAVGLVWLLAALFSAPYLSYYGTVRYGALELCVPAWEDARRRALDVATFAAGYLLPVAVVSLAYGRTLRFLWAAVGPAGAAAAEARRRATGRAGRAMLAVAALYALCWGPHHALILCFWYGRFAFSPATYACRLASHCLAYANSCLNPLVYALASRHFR
SMARCA2 activ – increases SMARCA2 function in MMTV reporter cells | MG213 cells, MMTV-luciferase reporter, dexamethasone, overnight | activation, % at 9.1 µM | hit rate 1% among 370,000 | AID 652017; in the data active means activation above about 7.8%
Gli antag conf – confirmation of Gli-SUFU pathway antagonists; hit rate 40% among 2,500; AID 602428; Sufu-KO-LIGHT cells, Gli luciferase reporter, luminescence; inhibition, % at 5 µM; shares compounds with Gli-Sufu antag;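 active means mean inhibition at 5 µM reaching about 45%, limit read from the data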
Gli cytotox – counter-screen for Gli-SUFU antagonists: cytotoxicity; shares compounds with Gli-Sufu antag; Sufu-KO-LIGHT cells cytotoxicity, ATP luminescence; cytotoxicity, % at 5 µM; hit rate 32% among 2,500;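 active means mean cytotoxicity at 5 µM above about 25%, limit read from the data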;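 further: cells exposed to compound overnight for roughly 16 to 18 hours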
Wnt3a counter – Wnt3a reporter inhibition counter-screen. shares compounds with Gli-Sufu antag. Wnt-LIGHT cells, Wnt3a-driven luciferase reporter, luminescence. hit rate 20% among 2,500. AID 651995. inhibition, % at 6.25 µM;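 active means mean inhibition above about 25%, limit read from the data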
Each line names hits and unclear results; the compound was inactive in the other large screens (follow-up assays come after a bar, where shown).

CCCC(=Nc1ccccc1OC)C1=C(O)CC(c2ccccc2)CC1=O (centres undefined)	none
COc1ccc(-c2ccc(CCC(=O)O)n2NC(N)=O)cc1	none
Cc1ccc(S(=O)(=O)NCCOc2nc(N(C)C)nc(N(C)C)n2)cc1	none
COc1ccc([C@@H]2[C@@H]3C(=O)N(C(C)(C)C)C(=O)[C@@H]3[C@]3(Cc4ccccc4)C(=O)N(c4ccc(C(F)(F)F)cc4)C(=O)N23)cc1	none
C=CCNC(=O)/C(C#N)=C\c1cc(Cl)c(O)c(OCC)c1	none
C=CCN(CC#CCN(C)C(=O)c1cccn1C(=O)OC(C)(C)C)Cc1ccc(OC)cc1OC	none (no result: GAA850 FXN act, H9c2 protect, Gli-Sufu antag, GalR3 antag)
Cc1cccc(C=Nc2ccc3c4c(cccc24)CC3)c1O	none
CC1CN(S(=O)(=O)c2ccc(C(=O)Nc3nc(-c4cc5ccccc5o4)cs3)cc2)CC(C)O1 (centres undefined)	Gli-Sufu antag 75 | Gli antag conf 79 | Gli cytotox inactive | Wnt3a counter 30
Cc1sc2ncnc(N3CCCCC3)c2c1C	none
COc1ccccc1CCNC(=O)c1cc(-c2ccncc2)nc2ccc(Br)cc12	Gli-Sufu antag 67 | Gli antag conf inactive | Gli cytotox 25 | Wnt3a counter inactive
CC1CCCN(S(=O)(=O)c2ccccc2[N+](=O)[O-])C1 (centres undefined)	none
COc1cc2ncnc(NCc3ccccc3F)c2cc1OC	none
O=C(COc1ccc(Cl)cc1)Nc1ccc(CN2CCOCC2)cc1	none
Cn1c(=O)c2c(nc(NCCc3ccccc3)n2Cc2ccc(F)cc2)n(C)c1=O	none
CCOC(=O)CCCCCC(=O)Nc1ccc2c(c1)C(=O)N([C@@H](C)CO)C[C@@H](C)[C@H](CN(C)C(=O)Nc1ccccc1)OCCCC[C@H](C)O2	none (no result: Gli-Sufu antag)
Cc1cc(C)n2c(NC3CCCCC3)c(-c3ccccn3)nc2n1	none (no result: GAA850 FXN act, H9c2 protect, Gli-Sufu antag)
NC(=O)CC(NC(=O)c1ccccc1)c1ccc(N2CCCCCC2)c([N+](=O)[O-])c1 (centres undefined)	Gli-Sufu antag 56 | Gli antag conf inactive | Gli cytotox inactive | Wnt3a counter inactive
O=C(O)CN1C(=O)/C(=C2\C(=O)N(Cc3ccccc3Cl)c3ccccc32)SC1=S	Gli-Sufu antag 57 | Gli antag conf inactive | Gli cytotox inactive | Wnt3a counter inactive
O=C1NC[C@@H](CCCCN2C[C@H](Cc3ccccc3)N(CC3CCCCC3)C(=O)C2=O)N(CC2CCCCC2)C1=O	none (no result: GAA850 FXN act, H9c2 protect, Gli-Sufu antag)
COc1ccccc1N=C(C)C1=C(O)CC(c2ccccc2)CC1=O (centres undefined)	Gli-Sufu antag 56 | Gli antag conf 54 | Gli cytotox 63 | Wnt3a counter inactive
CC(=O)Nc1cccc(-c2ccnc3c2CC(C(=O)Nc2ccc(F)c(Cl)c2)O3)c1 (centres undefined)	none (no result: Gli-Sufu antag)
O=C(Cn1nnc(-c2ccccc2)n1)c1ccccc1	Gli-Sufu antag 57 | Gli antag conf inactive | Gli cytotox inactive | Wnt3a counter inactive
CC(C)N1CCC1(C)C(=O)Nc1cccc(C#N)c1 (centres undefined)	none (no result: Gli-Sufu antag)
O=c1c2ccccc2cnn1CCOc1ccccc1	Gli-Sufu antag 59 | Gli antag conf inactive | Gli cytotox inactive | Wnt3a counter 95
CCc1nnc(NC(=O)CCC(=O)NCC2CCCO2)s1 (centres undefined)	none | Gli antag conf inactive | Gli cytotox inactive | Wnt3a counter inactive
COc1ccc(CN2C3=NC(c4ccccc4)CC(=O)N3/C(=C\c3ccccc3)C2c2ccccc2)c(OC)c1 (centres undefined)	none (no result: GAA850 FXN act, H9c2 protect, Gli-Sufu antag, GalR3 antag, SMARCA2 activ)
CN(Cc1cnc2nc(N)nc(N)c2n1)c1ccc(C(=O)NC(CCC(=O)O)C(=O)O)c2ccccc12 (centres undefined)	Gli-Sufu antag 57.9 | Gli antag conf inactive | Gli cytotox 29.4 | Wnt3a counter inactive
CCc1c(C)sc2nc(C(C)C)nc(SCC(=O)N3CCc4ccccc4C3)c12	Gli-Sufu antag 83 (no result: GAA850 FXN act, H9c2 protect) | Gli antag conf 85 | Gli cytotox 41 | Wnt3a counter inactive
COc1cccc(-c2nc(CS(=O)(=O)CC(=O)NCCN3CCOCC3)c(C)o2)c1	Gli-Sufu antag 77 | Gli antag conf inactive | Gli cytotox inactive | Wnt3a counter inactive
CC(=O)c1cc(-c2ccccc2)n(CCC(=O)NC2CCCCCCC2)c1C	Gli-Sufu antag 70 | Gli antag conf inactive | Gli cytotox inactive | Wnt3a counter inactive
O=C(Nc1c(-c2ccc(C(F)(F)F)cc2)nc2ncccn12)C1CC1	none (no result: GAA850 FXN act, H9c2 protect, Gli-Sufu antag, GalR3 antag)
CCOC(=O)CSc1c(-c2cccs2)[nH]c2ccccc12	none | Gli antag conf 65.1 | Gli cytotox inactive | Wnt3a counter inactive
CCCc1cc(-n2ccnc2C)n2c(nc3ccccc32)c1C#N	none
Cn1nccc1C(=O)N1CCCC(C(=O)c2cccc3ccccc23)C1 (centres undefined)	Gli-Sufu antag 72 | Gli antag conf inactive | Gli cytotox inactive | Wnt3a counter inactive
Cc1onc(-c2ccccc2Cl)c1C(=O)N1CCCCCC1	Gli-Sufu antag 59 | Gli antag conf inactive | Gli cytotox inactive | Wnt3a counter inactive
CCOC(=O)C1(C)CCN1C(=O)c1ccc(C#N)cc1 (centres undefined)	none (no result: Gli-Sufu antag)
Fc1ccc(Cn2cnc3ccccc32)cc1	none
CCCCNS(=O)(=O)/C=C/c1ccccc1CNC(=O)OC(C)(C)C	none (no result: GAA850 FXN act, H9c2 protect, Gli-Sufu antag, GalR3 antag)
COc1ccc(CCNC(=O)c2ccc3c(c2)OCCO3)cc1	none
COc1cc2c(cc1OC)-c1cc(Nc3ccc(C(=O)O)cc3)nc(=O)n1CC2	none
Cc1nc2cccc(C)n2c(=O)c1Cl	Gli-Sufu antag 56 | Gli antag conf inactive | Gli cytotox inactive | Wnt3a counter inactive
Cc1cc2cc(CCNC(=O)c3ccc(Br)o3)c(=O)[nH]c2cc1C	Gli-Sufu antag 96 | Gli antag conf inactive | Gli cytotox inactive | Wnt3a counter 29
CS(=O)(=O)N[C@@H]1C[C@@H]2O[C@H](CO)CC[C@@H]2O[C@@H]1CCc1ccc(-c2ccccc2F)cc1	none (no result: GAA850 FXN act, H9c2 protect, Gli-Sufu antag, GalR3 antag)
CCOC(=O)c1c(C)nn(-c2ccc(NC(=O)c3c(C)noc3C)cc2)c1C	none
COc1ccc(CN2C[C@]3(C=C4CCCCC4n4c(=O)n(-c5ccccc5)c(=O)n43)N=C2NC(=O)c2ccccc2)c(OC)c1 (some centres undefined)	none (no result: GAA850 FXN act, H9c2 protect, Gli-Sufu antag, GalR3 antag)
CCOC(=O)c1ccc2c(c1)n(CC)c(/C=C/Nc1ccccc1)[n+]2CC	none | Gli antag conf 52.6 | Gli cytotox 33.8 | Wnt3a counter inactive
COc1cc(C(O)c2nc(-c3ccc(N(C)C)cc3)cs2)ccc1F (centres undefined)	none (no result: COUP-TFII inh, Gli-Sufu antag, GalR3 antag, SMARCA2 activ)
O=C(NCc1ccc(F)cc1F)[C@@H]1CCCN1C(=O)[C@@H]1CCCN1C(=O)c1cccc2ccccc12	none (no result: GAA850 FXN act, H9c2 protect, Gli-Sufu antag)
